In PubChem BioAssay AID720518 (National Center for Advancing Translational Sciences (NCATS), 2013):
Records with an inconclusive call do not appear. Activity calls are given as the source filed them. The call rests on the fitted dose curve.

Test: qHTS for Inhibitors of Cell Surface uPA Generation: Wild-type Protective Antigen (WT-PrAg) Counterscreen for Cherry-picked Compounds; further: 0% is about no effect
Settings: cells, WT protective antigen toxicity counterscreen; series mostly up to 115 µM; activity (protection): at the top concentration
In the case of `O=C1CC(/C=C/c2ccc(Cl)cc2)=Nc2ccccc2N1`, the “activity (protection)” value is reported as -1.15% (inactive). In the case of `COc1ccc(CNCCC2(C(C)C)CCOC(C)(C)C2)cc1` (configuration not stated), the “activity (protection)” value is reported as -0.773% (inactive). For `C[C@H]1CN([C@@H](C)CO)C(=O)c2cc(NS(=O)(=O)c3ccc(Cl)cc3)ccc2O[C@@H]1CN(C)CC1CCCCC1`, the “activity (protection)” value was 4.58% (inactive). For `N#C/C(N=Nc1ccccc1O)=N\Nc1ccccc1O`, the “activity (protection)” value was 8.66% (inactive). With `CC(C)NCC1CCc2cc(CO)c([N+](=O)[O-])cc2N1` (configuration not stated) the “activity (protection)” value was 4.76% (inactive). For `CCOC(=O)[C@H]1[C@H]2COc3ccc(Br)cc3[C@@H]2N2C(=O)c3c(C)cc(C)cc3NC(=O)[C@@]12C`, the “activity (protection)” value was 1.23% (inactive). For `C/C(=N\NC(=O)c1cccc([N+](=O)[O-])c1)c1cccnc1`, the “activity (protection)” value was -0.627% (inactive). In the case of `COc1ccc(C(=O)NCC(=O)N/N=C/c2c(C)[nH]c3ccccc23)cc1`, the “activity (protection)” value is reported as 0.57% (inactive). In the case of `O=C(CSC1=NS(=O)(=O)c2ccccc2N1)Nc1nccs1`, the “activity (protection)” value is reported as 0.09% (inactive). For `O=C(c1ccc(NC(=S)NCc2ccc(Cl)cc2)cc1)N1CCCCC1`, the “activity (protection)” value was -1.71% (inactive). With `CC1(c2cccc([N+](=O)[O-])c2)CC(C)(C)N(C(=O)c2ccccc2)c2ccccc21` (configuration not stated) the “activity (protection)” value was -1.21% (inactive). In the case of `S=C(Nc1ccccc1Oc1ccccc1)NC1CCCC1`, the “activity (protection)” value is reported as -2.13% (inactive). For `COc1ccc(C(=O)OCC(=O)N(C)C2CCS(=O)(=O)C2)cc1S(=O)(=O)N(C)Cc1ccccc1` (configuration not stated), the “activity (protection)” value was 1.43% (inactive). For `CC(O)[C@H]1CNC(=O)C(=O)N1CCc1cccc(F)c1` (some centres not stated), the “activity (protection)” value was 1.24% (inactive). With `O=C(NCc1ccc(F)cc1)c1cc(S(=O)(=O)N2CCCCC2)ccc1N1CCOCC1` the “activity (protection)” value was -0.974% (inactive). In the case of `O=C(Cc1ccc(Cl)cc1)c1c[nH]c(C(=O)NCCCn2ccnc2)c1`, the “activity (protection)” value is reported as 1.41% (inactive). With `O=c1ccc(S(=O)(=O)N2CCCC2)c[nH]1` the “activity (protection)” value was -0.609% (inactive).
